Data from PubChem BioAssay (NCATS).
Results filed as inconclusive are left out. Active and inactive are the calls of the source. Calls come from the whole dose curve; as a rule, active = well fitted curve in the direction sought with a large enough effect; inconclusive = small, poorly fitted or top-dose-only effect, or another doubt; inactive = no such curve, though single readings can be large; an effect the other way counts as inactive or inconclusive.

What was measured:
[1] = Quantitative High-Throughput drug screen in 47 multiple myeloma cell lines against the NCATS MIPE library collection: H1112_PLB cell viability assay (AID 1918967; note: nearly all actives have a fitted effect of over 30% in size; note: potency is the fitted concentration of half-maximal effect)
Summary of the method: (§1)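 Relative luminescence from CellTiter-Glo served as the viability signal, referenced to DMSO-treated (100%) and cell-free medium (0%) controls. Treatment lasted 48 hours at 37C with 500 cells per well.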

[2] = Quantitative High-Throughput drug screen in 47 multiple myeloma cell lines against the NCATS MIPE library collection: KMS27_JCRB cell viability assay (AID 1918970); note: nearly all actives have a fitted effect of over 30% in size; note: potency is the fitted concentration of half-maximal effect
Summary of the method: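 Each line is seeded at 500 cells per well and treated with library compounds for 48 hours under 37 °C, 5% CO2. CellTiter-Glo is then added for 5 min at room temperature before median relative luminescence is recorded.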

[3] = Quantitative High-Throughput drug screen in 47 multiple myeloma cell lines against the NCATS MIPE library collection: KMS12BM_JCRB cell viability assay (AID 1918971); note: nearly all actives have a fitted effect of over 35% in size; note: potency is the fitted concentration of half-maximal effect
Summary of the method: (§2)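 qHTS of the MIPE 4.0 collection: 500 myeloma cells/well, 48 h drug exposure at 37C in 5% CO2, then CellTiter-Glo for 5 min at room temperature before luminescence reading.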

[4] = Quantitative High-Throughput drug screen in 47 multiple myeloma cell lines against the NCATS MIPE library collection: KMS12PE_JCRB cell viability assay (AID 1918972); note: nearly all actives have a fitted effect of over 30% in size; note: potency is the fitted concentration of half-maximal effect
Summary of the method: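 CellTiter-Glo ATP luminescence gave viability after 48 h compound treatment at 37C of 500 multiple myeloma cells per well. Normalisation used DMSO-only wells as 100% and media-only wells as 0% viability; primary qHTS of approved and investigational drugs.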

[5] = Quantitative High-Throughput drug screen in 47 multiple myeloma cell lines against the NCATS MIPE library collection: KMS20_JCRB cell viability assay (AID 1918973); note: potency is the fitted concentration of half-maximal effect; nearly all actives have a fitted effect of over 45% in size
Summary of the method: as §1

[6] = Quantitative High-Throughput drug screen in 47 multiple myeloma cell lines against the NCATS MIPE library collection: KMS21BM_JCRB cell viability assay (AID 1918974); details: ATP luminescence, 48 h; viability: at 45.8 µM (top of the series) unless noted; note: potency is the fitted concentration of half-maximal effect
Summary of the method: as §1

[7] = Quantitative High-Throughput drug screen in 47 multiple myeloma cell lines against the NCATS MIPE library collection: KMS26_JCRB cell viability assay (AID 1918975); note: nearly all actives have a fitted effect of over 45% in size; note: potency is the fitted concentration of half-maximal effect
Summary of the method: as §2

[8] = Quantitative High-Throughput drug screen in 47 multiple myeloma cell lines against the NCATS MIPE library collection: OCIMY1_PLB cell viability assay (AID 1918979); note: nearly all actives have a fitted effect of over 35% in size; note: potency is the fitted concentration of half-maximal effect
Summary of the method: (§3)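 ATP-based CellTiter-Glo luminescence after 48 h drug exposure (37 °C, 5% CO2) of 500 myeloma cells per well. DMSO-only wells set 100% viability, media-only wells 0%; MIPE 4.0 library added by pin tool.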

[9] = Quantitative High-Throughput drug screen in 47 multiple myeloma cell lines against the NCATS MIPE library collection: MM1S_ATCC cell viability assay (AID 1918980); note: nearly all actives have a fitted effect of over 45% in size; note: potency is the fitted concentration of half-maximal effect
Summary of the method: as §3

[10] = Quantitative High-Throughput drug screen in 47 multiple myeloma cell lines against the NCATS MIPE library collection: MM1R_ATCC cell viability assay (AID 1918981); note: nearly all actives have a fitted effect of over 35% in size
Summary of the method: as §3

[11] = Quantitative High-Throughput drug screen in 47 multiple myeloma cell lines against the NCATS MIPE library collection: LP1_DSMZ cell viability assay (AID 1918982); note: nearly all actives have a fitted effect of over 35% in size
Summary of the method: as §3

[12] = Quantitative High-Throughput drug screen in 47 multiple myeloma cell lines against the NCATS MIPE library collection: KMS34_JCRB cell viability assay (AID 1918985); note: nearly all actives have a fitted effect of over 40% in size; note: potency is the fitted concentration of half-maximal effect
Summary of the method: as §3

[13] = Quantitative High-Throughput drug screen in 47 multiple myeloma cell lines against the NCATS MIPE library collection: OCIMY7_PLB cell viability assay (AID 1918987); details: OCI-MY7 myeloma viability, CellTiter-Glo ATP, 48 h; viability (% of DMSO): at 45.8 µM (top of the series); note: nearly all actives have a fitted effect of over 65% in size; note: potency is the fitted concentration of half-maximal effect
Summary of the method: as §3

[14] = Quantitative High-Throughput drug screen in 47 multiple myeloma cell lines against the NCATS MIPE library collection: MMM1_PLB cell viability assay (AID 1918976)
Summary of the method: as §3

[15] = Quantitative High-Throughput drug screen in 47 multiple myeloma cell lines against the NCATS MIPE library collection: MOLP8_DSMZ cell viability assay (AID 1918977); note: nearly all actives have a fitted effect of over 45% in size; note: potency is the fitted concentration of half-maximal effect
Summary of the method: as §3

[16] = Quantitative High-Throughput drug screen in 47 multiple myeloma cell lines against the NCATS MIPE library collection: NCIH929_DSMZ cell viability assay (AID 1918978); note: nearly all actives have a fitted effect of over 35% in size; note: potency is the fitted concentration of half-maximal effect
Summary of the method: as §3

[17] = Quantitative High-Throughput drug screen in 47 multiple myeloma cell lines against the NCATS MIPE library collection: L363_DSMZ cell viability assay (AID 1918984); note: nearly all actives have a fitted effect of over 40% in size; note: potency is the fitted concentration of half-maximal effect
Summary of the method: as §3

[18] = Quantitative High-Throughput drug screen in 47 multiple myeloma cell lines against the NCATS MIPE library collection: KMS28PE_JCRB cell viability assay (AID 1918983); note: nearly all actives have a fitted effect of over 35% in size; note: potency is the fitted concentration of half-maximal effect
Summary of the method: as §3

[19] = Quantitative High-Throughput drug screen in 47 multiple myeloma cell lines against the NCATS MIPE library collection: Karpas25_ECACC cell viability assay (AID 1918968)
Summary of the method: as §1

[20] = Quantitative High-Throughput drug screen in 47 multiple myeloma cell lines against the NCATS MIPE library collection: OCIMY5_PLB cell viability assay (AID 1918988); note: nearly all actives have a fitted effect of over 65% in size; note: potency is the fitted concentration of half-maximal effect
Summary of the method: as §3

CCn1c(C(=O)N(C2CC2)C2CC2)cc2c3c(ncn3C)c(Nc3cc(C)n(C)n3)nc21
active: Potency [1] 18.7 µM | Potency [4] 11.8 µM | Potency [5] 16.6 µM | Potency [13] 14.8 µM
inactive: Potency [2] | Potency [3] | Potency [6] | Potency [7] | Potency [8] | Potency [9] | Potency [10] | Potency [11] | Potency [12]

OC[C@H]1O[C@@H](n2cnc3c2NC=NC[C@@H]3O)C[C@H]1O
active: Potency [1] 18.7 µM | Potency [2] 13.2 µM | Potency [6] 4.2 nM | Potency [14] 20.9 µM | Potency [16] 26.4 µM | Potency [13] 23.5 µM
inactive: Potency [4] | Potency [7] | Potency [15] | Potency [8] | Potency [10] | Potency [17]

O=C(Nc1c(Cl)cncc1Cl)c1ccc(OC(F)F)c(OCC2CC2)c1
active: Potency [16] 23.5 µM | Potency [8] 0.0012 µM | Potency [9] 23.5 µM
inactive: Potency [1] | Potency [2] | Potency [3] | Potency [4] | Potency [6] | Potency [7] | Potency [18] | Potency [17]

O=C1C(Cl)=C(NCCN2CCOCC2)C(=O)c2ncccc21
active: Potency [19] 2.64 µM | Potency [2] 2.64 µM | Potency [3] 2.96 µM | Potency [4] 3.32 µM | Potency [5] 4.69 µM | Potency [7] 6.62 µM | Potency [14] 2.96 µM | Potency [15] 2.96 µM | Potency [16] 7.43 µM | Potency [8] 6.62 µM | Potency [9] 3.32 µM | Potency [18] 4.18 µM | Potency [17] 3.72 µM | Potency [12] 4.18 µM | Potency [13] 3.32 µM | Potency [20] 2.35 µM

O=c1cc(-c2ccccc2)oc2cc(O)cc(O)c12
inactive: Potency [1] | Potency [16] | Potency [10] | Potency [12]
active: Potency [17] 16.6 µM

CCOC1OC(=O)C[C@H]1NC(=O)[C@@H]1CCCN1C(=O)[C@@H](NC(=O)c1ccc(N)c(Cl)c1)C(C)(C)C (stereo partly specified)
active: Potency [2] 5.26 µM | Potency [4] 11.8 µM | Potency [9] 26.4 µM | viability (% of DMSO) [13] 164%
inactive: Potency [1] | Potency [3] | Potency [7] | Potency [15] | Potency [16] | Potency [8] | Potency [10] | Potency [11] | Potency [12] | Potency [20]
